PubChem BioAssay (NCI)
This is part of a sample that, as a whole, favours compounds with a hit. Of some 83,000 tested, about 20% had one in any assay.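 Values shown are percent growth following 48 h exposure of cells in 96-well plates to a single concentration of compound; below 10 was considered active.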 Values without a mark were called inactive. Activity calls are given as the source filed them.

What follows are compounds tested on RXF 393 renal (assay: NCI-60 one-dose screen, 48 h (100 = growth as untreated, 0 = no growth, -100 = all killed)). Conditions: 10 µM unless noted.

Row | SMILES | growth
1 | CCOC(=O)C(=Cc1c(-c2ccccc2)[nH]c2ccccc12)C(=O)OCC | 51.9%
2 | COc1ccc(C2=NN(c3ccc(S(N)(=O)=O)cc3)C(c3ccc(Cl)cc3)C2)c(O)c1 (centres undefined) | 45.1%
3 | CCOC(=O)C1=C(C)n2nc(CC#N)c(C#N)c2NC1c1ccc(Cl)cc1 (centres undefined) | 100%
4 | CCOC(=O)c1sc(/N=C2\NC(=O)/C(=C/c3ccc(N4CCN(C)CC4)cc3)S2)nc1C | 112%
5 | CC(C)NS(=O)(=O)c1cccc(-c2ccc3c(=O)n(CCCN)c4c(c3c2)C(=O)c2ccccc2-4)c1 | 109%
6 | COc1cc2nc3c(=O)n(CCN(C)C)cnn3c(=O)c2cc1OC | 108%
7 | COc1ccc(/C(=N\O)c2cc(C)c(OC)c(C)c2)cc1O | 62.9%
8 | COc1cc(C2=NN(c3ccccc3)C(c3cccc(Nc4ccnc5cc(C(F)(F)F)ccc45)c3)C2)cc(OC)c1OC (centres undefined) | 73.7%
9 | Nc1c(C(=O)Nc2ccccn2)sc2nc3c(cc12)CCCC3 | 84.7%
10 | COc1ccc(-c2cc(-c3nnc(SCC(=O)Nc4ccc(C(C)=O)cc4)o3)c3ccccc3n2)cc1 | -4.69% (active)
11 | Nc1c(C(=O)Nc2ccccn2)sc2nc3c(cc12)CCCCC3 | 13.1%
12 | Sc1cccc2cccnc12 | 13.4%
13 | C=CCn1c(SCC(=O)Nc2ccc(C(=O)/C=C/c3cc(OC)c(OC)c(OC)c3)cc2)nnc1-c1ccc(Cl)cc1 | -42.4% (active)
14 | O=C(/C(=C\c1c(-c2ccccc2)[nH]c2ccccc12)S(=O)(=O)c1ccccc1)c1ccccc1 | 46.7%
15 | COc1ccc2[nH]c(=O)c(/C=C/C(=O)/C=C/c3ccc(O)c(OC)c3)cc2c1 | -76.7% (active)
16 | COc1cc(-c2cn(-c3ccc(Cl)c(Cl)c3)c(=O)[nH]2)cc(OC)c1OC | 86.4%
17 | Cc1cc(C)c2nc(Nc3nc(C)c(C)c(=O)[nH]3)nc(C)c2c1 | -32.4% (active)
18 | COc1ccc2cc(/C=C3\N=C(c4cc(OC)c(OC)c(OC)c4)OC3=O)c(OC)nc2c1 | 119%
19 | COC(=O)/C=C1\SC(=Nc2cccc(OC)c2)N(CCc2c[nH]c3ccccc23)C1=O | 49.2%

Row | SMILES | growth
20 | O=C1Nc2ccc(Br)cc2/C1=N\N=C/c1cn(Cc2ccccc2)c2ccccc12 | 58.4%
21 | COc1cc(-c2nn(-c3ccc(Br)cc3)cc2CO)ccc1O | 116%
22 | CCCCc1ccc(N=Nc2ccc(OCC[N+](C)(C)C)cc2)cc1 | 22.9%
23 | CCN1CCN(c2ccc(NC(=O)Nc3nc4ccc(-c5ccccc5OC)cc4s3)cc2)CC1 | -74.2% (active)
24 | C=C(C)[C@@H]1CC[C@]2(C(=O)O)CC[C@]3(C)[C@H](CC[C@@H]4[C@@]5(C)C[C@@H](CC#Cc6ccccc6C)C(=O)C(C)(C)[C@@H]5CC[C@]43C)[C@@H]12 | 51.8%
25 | CCSc1ccc(C2C(Br)C(=O)N2c2cc(OC)c(OC)c(OC)c2)cc1 (centres undefined) | 2.05% (active)
26 | CCCCc1nc(Cl)c(C2CC(c3ccc(Cl)cc3)=NN2c2cc(Cl)cc(Cl)c2)[nH]1 (centres undefined) | 43.3%
27 | C=C(C)[C@@H]1CC[C@]2(C(=O)OCCOCCOCC[P+](c3ccccc3)(c3ccccc3)c3ccccc3)CC[C@]3(C)[C@H](CC[C@@H]4[C@@]5(C)CC[C@H](C)C(C)(C)[C@@H]5CC[C@]43C)[C@@H]12 | -85.3% (active)
28 | O=C1[C@@H](OS(=O)(=O)CC(F)(F)F)[C@H](c2ccc(F)cn2)N1c1cc2c3ccccc3ccc2c2ccccc12 | 85.9%
29 | CCOC(=O)c1c(C)nc2c(c1N)/C(=C/c1cccs1)C(=O)N2Cc1ccccc1 | 40%
30 | C=CCn1c(SCC(=O)Nc2ccc(C(=O)/C=C/c3ccc(Cl)cc3)cc2)nnc1-c1cc(OC)c(OC)c(OC)c1 | 90.8%
31 | O=C1NN(c2ccccc2)C(c2ccc3c(c2)OCO3)N2CCC[C@@H]12 (some centres undefined) | 117%
32 | Cc1cnc(SCc2ccc(Cl)cc2Cl)nc1Nc1ccc(Cl)c(Cl)c1 | 97.4%
33 | O=C(O)c1cn(C2CC2)c2cc(N3CCN(C(=O)CSc4nnc(-c5ccc(Cl)cc5)n4-c4ccccc4)CC3)c(F)cc2c1=O | 113%
34 | N#Cc1ccc(C2C3=C(CCCC3=O)OC3=C2C(=O)c2ccccc2C3=O)cc1 (centres undefined) | 102%
35 | COc1ccc2c(c1)OC13Oc4cc(OC)ccc4C=C1CCCCC3=C2 | 87.5%
36 | C=C1C(=O)O[C@H]2[C@H]1CC/C(COC(=O)/C=C/c1cccnc1)=C\CC[C@@]1(C)O[C@@H]21 | -9.04% (active)
37 | COC1=CC2C=C(C3N(c4ccccc4)NC(=O)[C@@H]4CCCN34)C(=O)NC2C=C1 (some centres undefined) | 116%

These compounds were tested on SF-268 CNS in the same assay as above. Conditions: 10 µM unless noted.

Row | SMILES | growth
38 | CCOC(=O)C(=Cc1c(-c2ccccc2)[nH]c2ccccc12)C(=O)OCC | 60.7%
39 | COc1ccc(C2=NN(c3ccc(S(N)(=O)=O)cc3)C(c3ccc(Cl)cc3)C2)c(O)c1 (centres undefined) | 83.8%
40 | CCOC(=O)C1=C(C)n2nc(CC#N)c(C#N)c2NC1c1ccc(Cl)cc1 (centres undefined) | 87.3%
41 | CCOC(=O)c1sc(/N=C2\NC(=O)/C(=C/c3ccc(N4CCN(C)CC4)cc3)S2)nc1C | 97.3%
42 | CC(C)NS(=O)(=O)c1cccc(-c2ccc3c(=O)n(CCCN)c4c(c3c2)C(=O)c2ccccc2-4)c1 | 98.2%
43 | COc1cc2nc3c(=O)n(CCN(C)C)cnn3c(=O)c2cc1OC | 101%
44 | COc1ccc(/C(=N\O)c2cc(C)c(OC)c(C)c2)cc1O | 30.4%
45 | COc1cc(C2=NN(c3ccccc3)C(c3cccc(Nc4ccnc5cc(C(F)(F)F)ccc45)c3)C2)cc(OC)c1OC (centres undefined) | 74.3%
46 | Nc1c(C(=O)Nc2ccccn2)sc2nc3c(cc12)CCCC3 | 62.4%
47 | COc1ccc(-c2cc(-c3nnc(SCC(=O)Nc4ccc(C(C)=O)cc4)o3)c3ccccc3n2)cc1 | 33.8%
48 | Nc1c(C(=O)Nc2ccccn2)sc2nc3c(cc12)CCCCC3 | 53.4%
49 | Sc1cccc2cccnc12 | 34.1%
50 | C=CCn1c(SCC(=O)Nc2ccc(C(=O)/C=C/c3cc(OC)c(OC)c(OC)c3)cc2)nnc1-c1ccc(Cl)cc1 | 19.8%
51 | O=C(/C(=C\c1c(-c2ccccc2)[nH]c2ccccc12)S(=O)(=O)c1ccccc1)c1ccccc1 | 62.1%
52 | COc1ccc2[nH]c(=O)c(/C=C/C(=O)/C=C/c3ccc(O)c(OC)c3)cc2c1 | 9.98% (active)
53 | COc1cc(-c2cn(-c3ccc(Cl)c(Cl)c3)c(=O)[nH]2)cc(OC)c1OC | 87.6%
54 | Cc1cc(C)c2nc(Nc3nc(C)c(C)c(=O)[nH]3)nc(C)c2c1 | 26.9%
55 | COc1ccc2cc(/C=C3\N=C(c4cc(OC)c(OC)c(OC)c4)OC3=O)c(OC)nc2c1 | 98.2%
56 | COC(=O)/C=C1\SC(=Nc2cccc(OC)c2)N(CCc2c[nH]c3ccccc23)C1=O | 82.8%

Row | SMILES | growth
57 | O=C1Nc2ccc(Br)cc2/C1=N\N=C/c1cn(Cc2ccccc2)c2ccccc12 | 95%
58 | COc1cc(-c2nn(-c3ccc(Br)cc3)cc2CO)ccc1O | 77.7%
59 | CCCCc1ccc(N=Nc2ccc(OCC[N+](C)(C)C)cc2)cc1 | 26.9%
60 | CCN1CCN(c2ccc(NC(=O)Nc3nc4ccc(-c5ccccc5OC)cc4s3)cc2)CC1 | -59.4% (active)
61 | C=C(C)[C@@H]1CC[C@]2(C(=O)O)CC[C@]3(C)[C@H](CC[C@@H]4[C@@]5(C)C[C@@H](CC#Cc6ccccc6C)C(=O)C(C)(C)[C@@H]5CC[C@]43C)[C@@H]12 | 48.4%
62 | CCSc1ccc(C2C(Br)C(=O)N2c2cc(OC)c(OC)c(OC)c2)cc1 (centres undefined) | 38.7%
63 | CCCCc1nc(Cl)c(C2CC(c3ccc(Cl)cc3)=NN2c2cc(Cl)cc(Cl)c2)[nH]1 (centres undefined) | 41.2%
64 | C=C(C)[C@@H]1CC[C@]2(C(=O)OCCOCCOCC[P+](c3ccccc3)(c3ccccc3)c3ccccc3)CC[C@]3(C)[C@H](CC[C@@H]4[C@@]5(C)CC[C@H](C)C(C)(C)[C@@H]5CC[C@]43C)[C@@H]12 | -74.5% (active)
65 | O=C1[C@@H](OS(=O)(=O)CC(F)(F)F)[C@H](c2ccc(F)cn2)N1c1cc2c3ccccc3ccc2c2ccccc12 | 78.9%
66 | CCOC(=O)c1c(C)nc2c(c1N)/C(=C/c1cccs1)C(=O)N2Cc1ccccc1 | 74.7%
67 | C=CCn1c(SCC(=O)Nc2ccc(C(=O)/C=C/c3ccc(Cl)cc3)cc2)nnc1-c1cc(OC)c(OC)c(OC)c1 | 87.8%
68 | O=C1NN(c2ccccc2)C(c2ccc3c(c2)OCO3)N2CCC[C@@H]12 (some centres undefined) | 94%
69 | Cc1cnc(SCc2ccc(Cl)cc2Cl)nc1Nc1ccc(Cl)c(Cl)c1 | 90.5%
70 | O=C(O)c1cn(C2CC2)c2cc(N3CCN(C(=O)CSc4nnc(-c5ccc(Cl)cc5)n4-c4ccccc4)CC3)c(F)cc2c1=O | 103%
71 | N#Cc1ccc(C2C3=C(CCCC3=O)OC3=C2C(=O)c2ccccc2C3=O)cc1 (centres undefined) | 70.9%
72 | COc1ccc2c(c1)OC13Oc4cc(OC)ccc4C=C1CCCCC3=C2 | 90.7%
73 | C=C1C(=O)O[C@H]2[C@H]1CC/C(COC(=O)/C=C/c1cccnc1)=C\CC[C@@]1(C)O[C@@H]21 | 57.6%
74 | COC1=CC2C=C(C3N(c4ccccc4)NC(=O)[C@@H]4CCCN34)C(=O)NC2C=C1 (some centres undefined) | 99.8%
